Assay results reported in PubChem BioAssay (NCATS).
Records with an inconclusive call do not appear. Activity calls are given as the source filed them. Calls follow the shape of the dose curve; as a rule, active = well fitted curve in the direction sought with a large enough effect; inconclusive = small, poorly fitted or top-dose-only effect, or another doubt; inactive = no such curve, though single readings can be large; an effect the other way counts as inactive or inconclusive.

Key:
[1] = molecular target: Rap guanine nucleotide exchange factor 3 (Homo sapiens) (UniProt O95398); test: Confirmatory qHTS for antagonist of cAMP-regulated guanine nucleotide exchange factor 3 (EPAC1) (AID 1645880); also: nearly all actives have a fitted effect of over 55% in size; also: potency is read from the fitted curve at half-maximal effect
In short: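 Nucleotide exchange uses 100 nM EPAC1, 250 nM RAP1B-BODIPY-GDP and 50 uM GDP, with compounds in a concentration-titration series. After 5 min at room temperature, fluorescence (480 nm ex/540 nm em) is read every 5 min for 30 min. Data are normalized to control ATA and DMSO.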

[2] = molecular target: Rap guanine nucleotide exchange factor 3 (Homo sapiens) (UniProt O95398); test: Confirmatory qHTS for agonist of cAMP-regulated guanine nucleotide exchange factor 3 (EPAC1) (AID 1645881); also: nearly all actives have a fitted effect of over 75% in size; also: potency is read from the fitted curve at half-maximal effect;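 as to activation: EPAC1 catalysed release of BODIPY-GDP from Rap1B seen as fluorescence loss; 100% = effect of cAMP agonist control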
[3] = molecular target: Rap guanine nucleotide exchange factor 4 (Homo sapiens) (UniProt Q8WZA2); test: Confirmatory qHTS for agonist of cAMP-regulated guanine nucleotide exchange factor 4 (EPAC2) (AID 1645884);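 also: nucleotide exchange releases bodipy-GDP from Rap1 and this lowers its fluorescence; nearly all actives have a fitted effect of over 65% in size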; also: potency is read from the fitted curve at half-maximal effect; as to activation: % is scaled to controls: 0 for no effect and ±100 for the full control effect
[4] = molecular target: Rap guanine nucleotide exchange factor 4 (Homo sapiens) (UniProt Q8WZA2); test: Confirmatory qHTS for antagonist of cAMP-regulated guanine nucleotide exchange factor 4 (EPAC2) (AID 1645885); also: nearly all actives have a fitted effect of over 25% in size; also: potency is read from the fitted curve at half-maximal effect; as to activity change, negative = inhibition: % is scaled to controls: 0 for no effect and ±100 for the full control effect
[5] = molecular target: Rap guanine nucleotide exchange factor 3 (Homo sapiens) (UniProt O95398); test: Counterscreen qHTS for antagonist of cAMP-regulated guanine nucleotide exchange factor 3 (EPAC1) (AID 1645888);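 also: fluorescence loss as bound BODIPY-GDP is released from Rap1B; % of control where 0% means no effect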
In short: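 Rap1B-BODIPY-GDP 250 nM + GDP 50 uM; cpds 7-pt, final 9.74 nM–152 uM (activator mode) or from 7.32 nM upwards (inhibitor mode); RT; FI 480/540 nm at 5 and 30 min, then ± cAMP, reread.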

Chain of Rap guanine nucleotide exchange factor 3 (Homo sapiens) (O95398 whole entry, looked up): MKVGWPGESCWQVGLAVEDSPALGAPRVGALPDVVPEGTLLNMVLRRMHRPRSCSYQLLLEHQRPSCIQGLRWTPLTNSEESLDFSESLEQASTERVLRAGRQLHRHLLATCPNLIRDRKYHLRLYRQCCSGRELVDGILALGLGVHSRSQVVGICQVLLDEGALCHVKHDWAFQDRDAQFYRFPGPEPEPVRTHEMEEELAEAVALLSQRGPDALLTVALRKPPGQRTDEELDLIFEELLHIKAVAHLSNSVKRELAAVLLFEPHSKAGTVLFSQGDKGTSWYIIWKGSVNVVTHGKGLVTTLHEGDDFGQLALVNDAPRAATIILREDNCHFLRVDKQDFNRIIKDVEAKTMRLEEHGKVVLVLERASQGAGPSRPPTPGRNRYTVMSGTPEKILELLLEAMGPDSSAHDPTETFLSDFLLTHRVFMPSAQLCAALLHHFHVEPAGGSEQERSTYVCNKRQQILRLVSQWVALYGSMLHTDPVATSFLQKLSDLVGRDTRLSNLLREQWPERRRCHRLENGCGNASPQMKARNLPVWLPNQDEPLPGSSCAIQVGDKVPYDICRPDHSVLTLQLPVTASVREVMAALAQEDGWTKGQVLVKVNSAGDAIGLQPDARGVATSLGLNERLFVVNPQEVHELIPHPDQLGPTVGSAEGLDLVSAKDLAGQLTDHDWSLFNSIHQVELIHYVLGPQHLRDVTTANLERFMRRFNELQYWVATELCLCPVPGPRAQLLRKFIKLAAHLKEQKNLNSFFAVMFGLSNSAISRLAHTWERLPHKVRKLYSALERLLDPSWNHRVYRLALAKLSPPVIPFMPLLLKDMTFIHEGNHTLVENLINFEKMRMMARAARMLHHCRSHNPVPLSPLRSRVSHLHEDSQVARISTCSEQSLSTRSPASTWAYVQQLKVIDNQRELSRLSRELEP
Chain of Rap guanine nucleotide exchange factor 4 (Homo sapiens) (Q8WZA2 whole entry, looked up): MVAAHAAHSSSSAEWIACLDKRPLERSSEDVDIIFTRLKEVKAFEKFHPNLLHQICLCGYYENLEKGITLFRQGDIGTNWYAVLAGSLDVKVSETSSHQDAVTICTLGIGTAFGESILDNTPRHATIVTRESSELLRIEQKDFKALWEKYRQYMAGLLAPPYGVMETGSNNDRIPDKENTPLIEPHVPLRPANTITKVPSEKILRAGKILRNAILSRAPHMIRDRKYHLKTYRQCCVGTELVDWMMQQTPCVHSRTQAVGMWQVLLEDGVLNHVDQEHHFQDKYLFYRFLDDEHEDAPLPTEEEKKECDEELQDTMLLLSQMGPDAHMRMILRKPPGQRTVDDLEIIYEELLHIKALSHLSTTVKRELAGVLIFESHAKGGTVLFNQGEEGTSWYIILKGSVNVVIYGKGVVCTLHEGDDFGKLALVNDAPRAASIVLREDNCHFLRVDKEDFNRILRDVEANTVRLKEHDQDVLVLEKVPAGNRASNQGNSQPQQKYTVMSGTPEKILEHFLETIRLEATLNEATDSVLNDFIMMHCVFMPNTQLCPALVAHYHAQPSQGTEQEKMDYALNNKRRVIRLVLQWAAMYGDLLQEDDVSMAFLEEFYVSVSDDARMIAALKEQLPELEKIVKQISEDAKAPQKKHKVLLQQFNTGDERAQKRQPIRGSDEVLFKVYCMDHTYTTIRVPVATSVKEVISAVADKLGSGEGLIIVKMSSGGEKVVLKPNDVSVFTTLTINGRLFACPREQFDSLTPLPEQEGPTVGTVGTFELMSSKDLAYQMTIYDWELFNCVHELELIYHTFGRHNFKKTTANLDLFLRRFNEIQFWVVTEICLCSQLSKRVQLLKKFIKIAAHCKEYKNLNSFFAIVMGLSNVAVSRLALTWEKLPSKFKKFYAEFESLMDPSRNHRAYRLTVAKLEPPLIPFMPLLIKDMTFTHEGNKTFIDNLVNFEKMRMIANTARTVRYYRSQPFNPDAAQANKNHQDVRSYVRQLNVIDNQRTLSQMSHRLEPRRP

COc1ccc(S(=O)(=O)N2C(=O)/C(=C3\SC(N)=NC3=O)c3ccccc32)cc1
inactive: Potency [1] | Potency [2] | Potency [3] | Potency [4] | Potency [5]

O=c1oc(-c2ccccc2NS(=O)(=O)c2ccccc2)nc2ccccc12
inactive: Potency [1] | Potency [2] | activation [3] 2.35% [at 17.1 µM, percent relative to cAMP agonist control] | Potency [4] | activity change, negative = inhibition [5] 2.74% [at 30.8 µM]

O=C1CSC2(C(=O)N(Cc3ccccc3F)c3ccccc32)N1c1ccc(F)cc1 (stereo not given)
inactive: Potency [1] | Potency [2] | Potency [3] | outcome [4] inactive [at 12.7 µM] | Potency [5]

CCOc1ncccc1C(=O)Nc1ccc(C)c(S(=O)(=O)N2CCCCCC2)c1
inactive: Potency [1] | Potency [2] | Potency [3] | Potency [4] | Potency [5]

CC1(C(=O)NS(=O)(=O)c2cccc(Cl)c2)CCN1C(=O)C1(c2ccc(Cl)cc2)CC1 (stereo not given)
inactive: Potency [2] | activation [3] 2.34% [at 17.1 µM, percent relative to cAMP agonist control] | Potency [4] | activity change, negative = inhibition [5] -16.3% [at 30.8 µM]
active: Potency [1] 31.6 µM

Oc1ccc(N=Cc2c(O)ccc3ccccc23)cc1
inactive: Potency [1] | Potency [2] | activation [3] 11.7% [at 17.1 µM, percent relative to cAMP agonist control] | Potency [4] | activity change, negative = inhibition [5] -17% [at 30.8 µM]

O=S(=O)(c1cc(O)ccc1O)c1cccc2c(S(=O)(=O)c3cc(O)ccc3O)cccc12
active: Potency [1] 44.7 µM
inactive: Potency [2] | activation [3] 5.63% [at 17.1 µM, percent relative to cAMP agonist control] | Potency [4] | activity change, negative = inhibition [5] -9.89% [at 30.8 µM]

COc1cccc(CC(=O)Nc2ccc(S(=O)(=O)Nc3nccs3)cc2)c1
inactive: Potency [1] | Potency [2] | activation [3] -3.47% [at 17.1 µM, percent relative to cAMP agonist control] | Potency [4] | activity change, negative = inhibition [5] -17.8% [at 30.8 µM]

CC(C)OC(=O)/C(=C/c1ccc2c(c1)c1ccccc1n2C)NC(=O)c1ccccc1
inactive: Potency [1] | Potency [2] | Potency [3] | Potency [4] | Potency [5]

CCOC(=O)c1ccccc1NC(=S)N1CCC(N2CCCCC2)CC1
inactive: Potency [1] | Potency [2] | Potency [3] | Potency [4] | Potency [5]

Cc1ccccc1OCCn1cnc2c(N)ncnc21
inactive: Potency [1] | Potency [2] | Potency [3] | Potency [4] | Potency [5]

Cc1cc(Cl)ccc1-n1c(CCC(=O)O)ccc1-c1cccs1
inactive: Potency [1] | Potency [2] | Potency [3] | Potency [4] | Potency [5]

NC(=O)COC(=O)/C=C/c1ccc2ccccc2n1
inactive: Potency [1] | Potency [2] | Potency [3] | Potency [4] | Potency [5]

CC(=O)N1CCc2nc3sc(C(=O)Nc4ccc(Cl)cc4F)c(N)c3c(C(F)(F)F)c2C1
inactive: Potency [1] | Potency [2] | Potency [3] | outcome [4] inactive [at 12.7 µM] | Potency [5]

Cc1ccc(C)c(S(=O)(=O)N2CCN(C(=O)CCCc3c[nH]c4ccccc34)CC2)c1
inactive: Potency [1] | Potency [2] | activation [3] 2.96% [at 17.1 µM, percent relative to cAMP agonist control] | Potency [4] | activity change, negative = inhibition [5] -6.79% [at 30.8 µM]

COc1ccccc1NC(=O)c1sc2nc(C)c(C(=O)Nc3ccc(C)cc3C)c(-c3ccco3)c2c1N
inactive: Potency [1] | Potency [2] | Potency [3] | outcome [4] inactive [at 12.7 µM] | Potency [5]

CC(C)[C@H](NC(=O)NCCc1ccc(F)cc1)C(=O)O
inactive: Potency [1] | Potency [2] | activation [3] 8.32% [at 17.1 µM, percent relative to cAMP agonist control] | Potency [4] | activity change, negative = inhibition [5] -8.58% [at 30.8 µM]

COCCn1c(SCC(=O)Nc2ccc3c(c2)CCC3)nc2ccccc2c1=O
inactive: Potency [1] | Potency [2] | activation [3] -0.521% [at 17.1 µM, percent relative to cAMP agonist control] | Potency [4] | activity change, negative = inhibition [5] -10.3% [at 30.8 µM]

Cc1ccc(NC(=O)c2ccc(Cl)cc2Cl)c(C(=O)c2ccccc2)c1
inactive: Potency [1] | Potency [2] | Potency [3] | outcome [4] inactive [at 12.7 µM] | Potency [5]

COC(=O)c1ccc2nc(-c3ccccc3)c(Cc3ccc(C)cc3)n2c1
inactive: Potency [1] | Potency [2] | Potency [3] | Potency [4] | Potency [5]

CC(C)(C)n1cnc2cc(NCc3ccccc3Cl)ccc21
inactive: Potency [2] | Potency [3] | Potency [4] | Potency [5]
active: Potency [1] 84.9 µM

CNc1nc(-c2ccc(OC)cc2)c(-c2ccc(OC)cc2)s1
active: Potency [4] 23.9 µM
inactive: Potency [1] | Potency [2] | Potency [3] | Potency [5]

C=CCOc1ccc(/C=C2\SC(=S)N(C(C(=O)O)c3ccccc3)C2=O)cc1 (stereo not given)
active: Potency [1] 31.6 µM
inactive: Potency [2] | activation [3] 3.84% [at 17.1 µM, percent relative to cAMP agonist control] | Potency [4] | activity change, negative = inhibition [5] -23.9% [at 30.8 µM]

CCCc1cc(=O)[nH]c(SCC(=O)Nc2sc3c(c2C#N)CCC(C)C3)n1 (stereo not given)
inactive: Potency [2] | activation [3] 4.56% [at 17.1 µM, percent relative to cAMP agonist control] | activity change, negative = inhibition [5] -6.17% [at 30.8 µM]
active: Potency [1] 89.1 µM | Potency [4] 0.135 µM

O=c1[nH]c(Nc2ccccc2)cc2ccccc12
active: Potency [1] 37.9 µM
inactive: Potency [2] | Potency [3] | Potency [4] | Potency [5]

COc1ccc(N2CCN(S(=O)(=O)c3cc4c(cc3C)NC(=O)CO4)CC2)cc1
inactive: Potency [1] | Potency [2] | Potency [3] | Potency [4] | Potency [5]

Cn1c(SCc2c(Cl)cccc2Cl)nnc1-c1ccc2nonc2c1
inactive: Potency [1] | Potency [2] | activation [3] 10.1% [at 17.1 µM, percent relative to cAMP agonist control] | Potency [4] | activity change, negative = inhibition [5] -10.9% [at 30.8 µM]

CC(/C=C1\SC(=S)N(NS(=O)(=O)c2ccc(C)cc2)C1=O)=C\c1ccccc1
inactive: Potency [2] | Potency [3] | Potency [5]
active: Potency [1] 26.9 µM | Potency [4] 47.8 µM

CC1(C)CC(=O)C=C(c2ccc(F)cc2OCc2ccccc2)C1
inactive: Potency [1] | Potency [2] | Potency [3] | Potency [4] | Potency [5]

COc1cc(/C=C/CNC[C@H]2O[C@@H](n3cnc4c(=O)[nH]c(N)nc43)[C@H](O)[C@@H]2O)ccc1O
inactive: Potency [1] | Potency [2] | Potency [3] | Potency [4] | Potency [5]

O=c1nc2s/c(=C\c3ccc(-c4ccccc4[N+](=O)[O-])o3)c(=O)n2nc1-c1ccccc1
active: Potency [1] 12 µM
inactive: Potency [2] | Potency [3] | Potency [4] | Potency [5]

Cc1ccc2cc(CN(Cc3ccco3)C(=O)c3ccco3)c3nnnn3c2c1
active: Potency [4] 75.7 µM
inactive: Potency [1] | Potency [2] | Potency [3] | Potency [5]

C[C@H]1CN([C@@H](C)CO)C(=O)c2cccc(NS(=O)(=O)c3ccc(Cl)cc3)c2O[C@@H]1CN(C)CC1CCCCC1
inactive: Potency [1] | Potency [2] | activation [3] 0% [at 17.1 µM, percent relative to cAMP agonist control] | Potency [4] | activity change, negative = inhibition [5] 0.127% [at 30.8 µM]

CCOC(=O)[C@@H](NC(=O)/C=C/[C@H]1O[C@@H](n2cc(C)c(=O)[nH]c2=O)C[C@@H]1O)C(C)C
inactive: Potency [1] | Potency [2] | Potency [3] | Potency [4] | Potency [5]

COc1ccc2oc(C(=O)CCC(=O)O)c(N)c2c1
inactive: Potency [1] | Potency [2] | activation [3] 0% [at 17.1 µM, percent relative to cAMP agonist control] | Potency [4] | activity change, negative = inhibition [5] 3.66% [at 30.8 µM]

Cn1c(=O)c2c(nc(N3CCOCC3)n2CCSc2ncccn2)n(C)c1=O
inactive: Potency [1] | Potency [2] | activation [3] 5.38% [at 17.1 µM, percent relative to cAMP agonist control] | activity change, negative = inhibition [5] -3.24% [at 30.8 µM]
active: Potency [4] 0.338 µM

CC1CCN(c2ccc3c(c2)S(=O)(=O)c2ccccc2C3=O)CC1
active: Potency [2] 112 µM | Potency [3] 100 µM
inactive: Potency [1] | Potency [4] | Potency [5]

CC(C)CN(C(=O)CC1OC(=O)c2ccccc21)c1c(N)n(Cc2ccccc2)c(=O)[nH]c1=O (stereo not given)
inactive: Potency [1] | Potency [2] | Potency [3] | Potency [4] | Potency [5]

CCOC(=O)c1sc(NC(=O)c2ccncc2)nc1C
inactive: Potency [1] | Potency [2] | Potency [3] | Potency [4] | Potency [5]

O=C(CCN1C(=O)S/C(=C\c2ccccc2)C1=O)Nc1ccc(S(=O)(=O)Nc2nccs2)cc1
active: Potency [1] 39.8 µM
inactive: Potency [2] | activation [3] 1.67% [at 17.1 µM, percent relative to cAMP agonist control] | Potency [4] | activity change, negative = inhibition [5] -0.356% [at 30.8 µM]

O=C1S/C(=C\c2ccc(N3CCOCC3)o2)C(=O)N1c1ccccc1
inactive: Potency [1] | Potency [2] | Potency [3] | Potency [4] | Potency [5]

CCOc1ccc(CCNc2ncnc3onc(-c4ccc(Cl)cc4)c23)cc1OCC
inactive: Potency [1] | Potency [2] | Potency [3] | Potency [4] | Potency [5]

O=C(Nc1nc(-c2ccccc2)cs1)c1ccccc1NS(=O)(=O)c1ccc(F)cc1
inactive: Potency [2] | Potency [3] | Potency [5]
active: Potency [1] 19 µM | Potency [4] 19 µM

CN1OC[C@@H]2CN(C(=O)CCc3ccccc3)[C@H](c3cccc(-c4ccc(C#N)cc4)c3)C[C@@H]21
inactive: Potency [1] | Potency [2] | Potency [3] | Potency [4] | Potency [5]

O=C(N/N=C/C=C\c1ccco1)c1ccccn1
inactive: Potency [2] | Potency [3] | Potency [4] | Potency [5]
active: Potency [1] 6.01 µM

CCN1C(=O)/C(=C/c2ccc(N3CCCC3)cc2)NC1=S
inactive: Potency [1] | Potency [2] | activation [3] 1.83% [at 17.1 µM, percent relative to cAMP agonist control] | Potency [4] | activity change, negative = inhibition [5] 97.9% [at 30.8 µM]

C=CCn1c(SCC(=O)Nc2sccc2C(N)=O)nc2sc(CC)cc2c1=O
inactive: Potency [1] | Potency [2] | activation [3] 6.26% [at 17.1 µM, percent relative to cAMP agonist control] | Potency [4] | activity change, negative = inhibition [5] -8.95% [at 30.8 µM]
